# From PubChem BioAssay (NCATS)
# Inconclusive results are not listed. A call without a number means that no potency is given here. Calls of active or inactive are those of the source. Unless noted, calls come from the whole dose curve; as a rule, active = well fitted curve in the direction sought with a large enough effect; inconclusive = small, poorly fitted or top-dose-only effect, or another doubt; inactive = no such curve, though single readings can be large; an effect the other way counts as inactive or inconclusive.
# Key:
# [1] = qHTS profiling for inhibitors of Plasmodium falciparum proliferation (AID 504749); note: potency is the fitted concentration of half-maximal effect; for all read-outs here: nearly all actives have a fitted effect of over 60% in size; details: P. falciparum in erythrocytes, SYBR Green DNA, 72 h; for activity, negative = inhibition: at 28.7 µM (top of the series)
# Method in brief: (§1)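 In a 72 h erythrocytic culture (37 C, humidified, 5% CO2) at 2.5% hematocrit and 0.3% starting parasitemia, compounds were tested; SYBR Green I in detergent lysis buffer stained parasite DNA overnight.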
# [2] = tested on: 3D7; test: as above; details: P. falciparum in erythrocytes, SYBR Green DNA, 72 h; series mostly up to 28.7 µM
# Method in brief: as §1
# [3] = tested on: 7G8; test: as above; details: P. falciparum in erythrocytes, SYBR Green DNA, 72 h; series mostly up to 28.7 µM
# Method in brief: as §1
# [4] = tested on: AA1029; test: as above; details: P. falciparum in erythrocytes, SYBR Green DNA, 72 h; series mostly up to 28.7 µM
# Method in brief: as §1
# [5] = tested on: AS120; test: as above; details: P. falciparum in erythrocytes, SYBR Green DNA, 72 h; series mostly up to 28.7 µM
# Method in brief: as §1
# [6] = tested on: ATS189; test: as above; details: P. falciparum in erythrocytes, SYBR Green DNA, 72 h; series mostly up to 28.7 µM
# Method in brief: as §1
# [7] = tested on: ATS95; test: as above; details: P. falciparum in erythrocytes, SYBR Green DNA, 72 h; series mostly up to 28.7 µM
# Method in brief: as §1
# [8] = tested on: CP185; test: as above; details: P. falciparum in erythrocytes, SYBR Green DNA, 72 h; series mostly up to 28.7 µM
# Method in brief: as §1
# [9] = tested on: CP191; test: as above; details: P. falciparum in erythrocytes, SYBR Green DNA, 72 h; series mostly up to 28.7 µM
# Method in brief: as §1
# [10] = tested on: CP194; test: as above; details: P. falciparum in erythrocytes, SYBR Green DNA, 72 h; series mostly up to 28.7 µM
# Method in brief: as §1
# [11] = tested on: C2A; test: as above; details: P. falciparum in erythrocytes, SYBR Green DNA, 72 h; series mostly up to 28.7 µM
# Method in brief: as §1
# [12] = tested on: CP192; test: as above; details: P. falciparum in erythrocytes, SYBR Green DNA, 72 h; series mostly up to 28.7 µM
# Method in brief: as §1
# [13] = Quantitative High-Throughput drug screen in 47 multiple myeloma cell lines against the NCATS MIPE library collection: KMS11_JCRBsus cell viability assay (AID 1919873); details: KMS11 myeloma viability, CellTiter-Glo ATP luminescence, 48 h; series mostly up to 45.8 µM; note: potency is the fitted concentration of half-maximal effect; nearly all actives have a fitted effect of over 50% in size
# Method in brief: (§2)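 ATP-based luminescence (CellTiter-Glo, 5 min RT incubation) quantified surviving cells following two days' treatment with MIPE 4.0 agents at 37 °C, 5% CO2.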
# [14] = qHTS drug screen for cell cycle checkpoint inhibitors in PARPi-resistant BRCA-mutant ovarian cancer cell lines. (AID 1963452; calls by dose curve); details: PEO1/OlaR viability, CellTiter-Glo luminescence, 96 h, stronger effect = lower value
# Method in brief: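 PEO1, PEO4 and PEO1/OlaR ovarian cancer cells, 600 per well, exposed 96 h at 37C to a dilution series. Viability read by CellTiter-Glo luminescence, normalized to DMSO and empty wells; activity summarized as Z-AUC.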
# [15] = Quantitative High-Throughput drug screen in 47 multiple myeloma cell lines against the NCATS MIPE library collection: OPM2_DSMZ cell viability assay (AID 1919872); details: OPM2 myeloma viability, CellTiter-Glo ATP luminescence, 48 h; series mostly up to 45.8 µM; note: nearly all actives have a fitted effect of over 30% in size
# Method in brief: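 qHTS of the MIPE 4.0 collection: 500 myeloma cells/well, 48 h drug exposure at 37C in 5% CO2, then CellTiter-Glo for 5 min at room temperature before luminescence reading.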
# [16] = Quantitative High-Throughput drug screen in 47 multiple myeloma cell lines against the NCATS MIPE library collection: KMS28BM_JCRB cell viability assay (AID 1919874); details: CellTiter-Glo ATP, 48 h; series mostly up to 45.8 µM; note: nearly all actives have a fitted effect of over 35% in size
# Method in brief: as §2
# [17] = measured here: PEO1 parental Z-AUC
smiles,measurement,setting,value
O=[N+]([O-])c1ccc([As](=O)(O)O)cc1,Potency,[1]; parasite line A,6.31 µM (active)
same,Potency,[1]; parasite line B,6.31 µM (active)
same,Potency,[2],10 µM (active)
same,Potency,[3],3.55 µM (active)
same,Potency,[4],3.98 µM (active)
same,Potency,[5],7.94 µM (active)
same,Potency,[6],7.08 µM (active)
same,Potency,[7],11.2 µM (active)
same,Potency,[8],8.91 µM (active)
same,Potency,[9],6.31 µM (active)
same,Potency,[10],13.5 µM (active)
C=CCN1CC[C@]23CCCCC2[C@H]1Cc1ccc(O)cc13 (stereo partly drawn),"activity, negative = inhibition",[1]; parasite line A,18.6% (inactive)
same,"activity, negative = inhibition",[1]; parasite line B,4.44% (inactive)
same,Potency,[2],inactive
same,Potency,[3],11.2 µM (active)
same,Potency,[4],inactive
same,Potency,[5],inactive
same,Potency,[6],inactive
same,Potency,[7],inactive
same,Potency,[11],inactive
same,Potency,[8],inactive
same,Potency,[9],inactive
same,Potency,[12],inactive
same,Potency,[10],inactive
COc1ccc2c(c1)CN(C)CC2c1ccc(Cl)c(Cl)c1 (stereo not drawn),Potency,[13],14.8 µM (active)
CC(C)NC(C)Cc1ccc(I)cc1 (stereo not drawn),"activity, negative = inhibition",[1]; parasite line A,11.4% (inactive)
same,"activity, negative = inhibition",[1]; parasite line B,-12.4% (inactive)
same,Potency,[2],inactive
same,Potency,[3],10 µM (active)
same,Potency,[4],inactive
same,Potency,[5],inactive
same,Potency,[6],inactive
same,Potency,[7],inactive
same,Potency,[11],inactive
same,Potency,[8],inactive
same,Potency,[9],inactive
same,Potency,[12],inactive
same,Potency,[10],inactive
COC(=O)c1cncn1C(C)c1ccccc1 (stereo not drawn),Potency,[12],inactive
same,Potency,[10],inactive
CN[C@@H]1C[C@@H](c2ccc(Cl)c(Cl)c2)c2ccccc21,Potency,[2],inactive
same,Potency,[3],10 µM (active)
same,Potency,[6],inactive
same,Potency,[11],inactive
same,Potency,[9],inactive
same,Potency,[12],inactive
CC(C)[C@]12O[C@H]1[C@@H]1O[C@]13[C@]1(O[C@H]1C[C@H]1C4=C(CC[C@@]13C)C(=O)OC4)[C@@H]2O,Z-AUC,[14],-2.76 (inactive)
same,Z-AUC,[14]; [17],-2.59
same,Z-AUC,[14]; measured here: PEO4 Z-AUC,-3.67
CC[N+]1(CCOC(=O)C(O)(c2ccccc2)c2ccccc2)CCCCC1,"activity, negative = inhibition",[1]; parasite line A,-23.7% (inactive)
same,"activity, negative = inhibition",[1]; parasite line B,-20.1% (inactive)
same,Potency,[2],inactive
same,Potency,[5],inactive
same,Potency,[6],inactive
same,Potency,[7],inactive
same,Potency,[11],inactive
same,Potency,[9],inactive
same,Potency,[12],inactive
same,Potency,[10],inactive
CCCN1CCO[C@@H]2c3cc(O)ccc3OC[C@H]21,Z-AUC,[14],0.538 (inactive)
same,Z-AUC,[14]; [17],0.85
same,Z-AUC,[14]; measured here: PEO4 Z-AUC,0.552
CCCCCCCCCCCCCCCC[N+](C)(C)C,Potency,[1]; parasite line A,11.2 µM (active)
same,Potency,[2],8.91 µM (active)
same,Potency,[3],11.2 µM (active)
same,Potency,[5],11.2 µM (active)
same,Potency,[11],8.91 µM (active)
O=C(N[C@@H](COc1ccc2[nH]c(=O)[nH]c2c1)c1ccccc1)c1cccn(Cc2ccc(F)c(F)c2)c1=O,Potency,[15],inactive
same,Z-AUC,[14],-0.315 (inactive)
same,Z-AUC,[14]; [17],0.00624
same,Z-AUC,[14]; measured here: PEO4 Z-AUC,0.64
CCCCc1ccc(C(=O)O)nc1,"activity, negative = inhibition",[1]; parasite line A,0.211% (inactive)
same,"activity, negative = inhibition",[1]; parasite line B,1.46% (inactive)
same,Potency,[2],inactive
same,Potency,[3],inactive
same,Potency,[4],inactive
same,Potency,[5],inactive
same,Potency,[6],inactive
same,Potency,[7],inactive
same,Potency,[11],inactive
same,Potency,[8],inactive
same,Potency,[9],inactive
same,Potency,[12],inactive
same,Potency,[10],inactive
NC(=O)CN1CC(O)CC1=O (stereo not drawn),"activity, negative = inhibition",[1]; parasite line A,3.26% (inactive)
same,"activity, negative = inhibition",[1]; parasite line B,7.69% (inactive)
same,Potency,[2],inactive
same,Potency,[3],inactive
same,Potency,[4],inactive
same,Potency,[5],inactive
same,Potency,[6],inactive
same,Potency,[7],inactive
same,Potency,[11],inactive
same,Potency,[8],inactive
same,Potency,[9],inactive
same,Potency,[12],inactive
same,Potency,[10],inactive
C[C@]12Cc3cn[nH]c3C[C@@H]1CC[C@@H]1[C@H]2CC[C@@]2(C)[C@H]1CC[C@]2(C)O,Potency,[15],inactive
same,Potency,[16],inactive
C1CCC(NC2CCCCC2)CC1,"activity, negative = inhibition",[1]; parasite line A,7.71% (inactive)
same,"activity, negative = inhibition",[1]; parasite line B,9.08% (inactive)
same,Potency,[2],inactive
same,Potency,[3],inactive
same,Potency,[4],inactive
same,Potency,[5],inactive
same,Potency,[6],inactive
same,Potency,[7],inactive
same,Potency,[11],inactive
same,Potency,[8],inactive
same,Potency,[9],inactive
same,Potency,[12],inactive
same,Potency,[10],inactive
c1ccc(C2(c3ccccc3)CC2C2=NCCN2)cc1 (stereo not drawn),"activity, negative = inhibition",[1]; parasite line A,-23% (inactive)
same,"activity, negative = inhibition",[1]; parasite line B,-12.8% (inactive)
same,Potency,[2],inactive
same,Potency,[4],inactive
same,Potency,[5],inactive
same,Potency,[6],inactive
same,Potency,[7],inactive
same,Potency,[11],inactive
same,Potency,[8],inactive
same,Potency,[12],inactive
same,Potency,[10],inactive
